Results taken from PubChem BioAssay (EPA / NIEHS).
Several values for one entry are separate records, joined by “and”; a condition that tells them apart may be missing. Equal values may be shown once. Results filed as inconclusive are left out. Some compounds were tested as several samples or in several runs, with calls that do not always agree. Activity calls are given as the source filed them. The calls were made as follows, unless noted: active = hit-call score of the fitted dose curve at least 0.9, where 1 is the maximum; inconclusive = response in the unintended direction; inactive = score below 0.9.

Key:
[1] = target: Estrogen receptor beta (Homo sapiens) (UniProt Q92731); experiment: ATG_hERb_XSP2: Attagene TRANS-FACTORIAL Multi-Species (XSP2) HepG2 Assay for human Estrogen Receptor (ERb) (AID 2283813);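 also: actives raise reporter mRNA above DMSO so AC50 reflects agonist induction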
Outline: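 HepG2 cells transiently transfected with GAL4-UAS reporter units and chimeric human ERb-Gal4, 24 h exposure. Reporter mRNA quantified by RT-PCR with FAM labelling, HpaI digestion and capillary electrophoresis; gain of signal versus DMSO.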

[2] = target: zebrafish Estrogen Receptor (ER1), esr1 (gene 259252) (UniProt P57717); experiment: ATG_zfER1_XSP2: Attagene TRANS-FACTORIAL Multi-Species (XSP2) HepG2 Assay for zebrafish Estrogen Receptor (ER1) (AID 2283816)
Outline: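 HepG2 cells transiently transfected with a GAL4-UAS reporter and a chimeric zebrafish ER1-Gal4 construct, dosed 24 h. Reporter mRNA quantified by RT-PCR, labelling, HpaI digestion and capillary electrophoresis, relative to DMSO.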

[3] = target: chicken Estrogen Receptor (ERa), ESR1 (gene 396099) (UniProt P06212); experiment: ATG_chERa_XSP2: Attagene TRANS-FACTORIAL Multi-Species (XSP2) HepG2 Assay for chicken Estrogen Receptor (ERa) (AID 2283817);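 also: actives raise reporter signal above DMSO so AC50 reflects ER activation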
Outline: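 Transiently transfected HepG2 cells expressing chimeric chicken ERa-GAL4 reporter units, dosed 24 h with 3 nM 6-alpha-fluorotestosterone and 1.5 nM norgestrel present. Reporter mRNA measured by RT-PCR and capillary electrophoresis; gain-of-signal fitted relative to DMSO.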

[4] = system: frog Estrogen Receptor (ER), gene 398734; experiment: ATG_frER1_XSP2: Attagene TRANS-FACTORIAL Multi-Species (XSP2) HepG2 Assay for frog Estrogen Receptor (ER) (AID 2283821);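 also: hits raise reporter mRNA above DMSO baseline so potency means agonist or activator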
Outline: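 HepG2 cells transiently transfected with GAL4-UAS reporter units expressing a chimeric frog ER-Gal4 protein; 24 h exposure. Reporter mRNA quantified by RT-PCR, fluorescent labelling and capillary electrophoresis; gain of signal fitted against DMSO baseline.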

[5] = system: zebrafish Estrogen Receptor (ER2b), gene 317733; experiment: ATG_zfER2b_XSP2: Attagene TRANS-FACTORIAL Multi-Species (XSP2) HepG2 Assay for zebrafish Estrogen Receptor (ER2b) (AID 2283823);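 also: fitted upward as reporter gain over DMSO so potency reflects activation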
Outline: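 Reporter transcripts quantified by RT-PCR, fluorescent labelling and capillary electrophoresis after 24 h dosing of transfected HepG2 expressing zebrafish ER2b-GAL4 fusion. Medium contained 3 nM 6-alpha-fluorotestosterone plus 1.5 nM norgestrel; DMSO baseline.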

[6] = target: Peroxisome proliferator-activated receptor gamma (Homo sapiens) (UniProt P37231); experiment: ATG_hPPARg_XSP2: Attagene TRANS-FACTORIAL Multi-Species (XSP2) HepG2 Assay for human Peroxisome Proliferator-activated Receptor gamma (PPARg) (AID 2283829);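 also: actives raise reporter mRNA above DMSO so AC50 reflects PPARg activation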
Outline: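 HepG2 cells transiently transfected with GAL4-UAS reporter units driven by chimeric NR-Gal4 proteins; androgen receptor stimulated with 3 nM 6-alpha-fluorotestosterone and 1.5 nM norgestrel. After 24 h, reporter mRNA quantified by RT-PCR and capillary electrophoresis versus DMSO.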

[7] = target: zebrafish Thyroid Hormone Receptor alpha (TRa), thraa (gene 30670) (UniProt Q98867); experiment: ATG_zfTRa_XSP2: Attagene TRANS-FACTORIAL Multi-Species (XSP1) HepG2 Assay for zebrafish Thyroid Hormone Receptor alpha (TRa) (AID 2283832);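 also: actives raise zebrafish TRa-Gal4 reporter transcript above DMSO baseline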
Outline: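 Transient transfection of human HepG2 with GAL4-UAS reporter units, then 24 h chemical treatment. RNA isolated, reverse-transcribed, PCR-amplified, FAM-labelled, HpaI-digested and run on capillary electrophoresis. Gain-of-signal relative to DMSO.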

[8] = system: zebrafish Peroxisome Proliferator-activated Receptor gamma (PPARg), gene 557037; experiment: ATG_zfPPARg_XSP2: Attagene TRANS-FACTORIAL Multi-Species (XSP2) HepG2 Assay for zebrafish Peroxisome Proliferator-activated Receptor gamma (PPARg) (AID 2283833);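 also: actives increase reporter signal over DMSO so AC50 reflects activation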
Outline: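 HepG2 cells transiently transfected with multiplexed GAL4-UAS reporter units expressing chimeric NR-Gal4 receptors, dosed 24 h. Reporter mRNA quantified by RT-PCR, fluorescent labelling, HpaI digestion and capillary electrophoresis; gain of signal fitted against DMSO.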

[9] = system: turtle Thyroid Hormone Receptor, alpha (TRa), gene 101949057; experiment: ATG_trTRa_XSP2: Attagene TRANS-FACTORIAL Multi-Species (XSP1) HepG2 Assay for turtle Thyroid Hormone Receptor, alpha (TRa) (AID 2283834);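 also: hits raise reporter mRNA over the DMSO baseline so AC50 marks activators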
Outline: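 HepG2 cells transiently transfected with GAL4-UAS reporter units for chimeric turtle TRa-Gal4; mRNA measured 24 h after dosing by RT-PCR and capillary electrophoresis fluorescence, gain of signal fitted against DMSO.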

[10] = ATG_M_61_XSP2: Attagene TRANS-FACTORIAL Multi-Species (XSP2) HepG2 Assay for M61 Transcription Factor (Internal Marker) (AID 2283835; active = hit-call score of the fitted dose curve at least 0.9, where 1 is the maximum; inactive = score below 0.9;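 also: active means a rise in signal above the DMSO baseline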)
Outline: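 HepG2 cells transiently transfected with multiple GAL4-UAS reporter units; reporter mRNA measured 24 h after dosing by RT-PCR, fluorescent labelling and capillary electrophoresis. Medium contained 3 nM 6-alpha-fluorotestosterone and 1.5 nM norgestrel; internal marker, DMSO baseline.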

[11] = target: zebrafish Thyroid Hormone Receptor beta (TRb), thrb (gene 30607) (UniProt Q9PVE4); experiment: ATG_zfTRb_XSP2: Attagene TRANS-FACTORIAL Multi-Species (XSP1) HepG2 Assay for zebrafish Thyroid Hormone Receptor beta (TRb) (AID 2283836);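 as to AC50: potency for induction of reporter signal above DMSO so agonist direction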
Outline: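 Human liver HepG2, transient MRTU transfection (NR-Gal4 chimeras, GAL4-UAS reporters); 24 h compound exposure; total RNA → oligo(dT) RT → PCR → 6-FAM label → HpaI cut → CE fluorescence. DMSO = negative control/baseline.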

[12] = ATG_XTT_Cytotoxicity_XSP2: Cytotoxicity Assessment in the Attagene TRANS-FACTORIAL Multi-Species (XSP2) HepG2 Assay (AID 2283837)
Outline: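 HepG2 cells, transiently transfected with multiple reporter constructs, exposed to chemical for 24 h. Cell number assessed with XTT fluorescence read-out; loss of signal fitted relative to DMSO.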

[13] = system: turtle Estrogen Receptor (ERa), gene 101933533; experiment: ATG_trERa_XSP2: Attagene TRANS-FACTORIAL Multi-Species (XSP2) HepG2 Assay for turtle Estrogen Receptor (ERa) (AID 2283812);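 also: human HepG2 liver cells transiently expressing turtle ERa-Gal4 chimeric receptor; actives raise reporter signal above DMSO so AC50 reflects agonist activity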
Outline: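 HepG2 cells transiently transfected with GAL4-UAS reporter units expressing turtle ERa-Gal4 chimera. Reporter mRNA measured after 24 h dosing by RT-PCR, fluorescent labelling and capillary electrophoresis; gain of signal fitted versus DMSO.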

[14] = target: GAL4 Transcription Factor (Internal Marker), GAL4 (gene 855828) (UniProt P04386); experiment: ATG_GAL4_XSP2: Attagene TRANS-FACTORIAL Multi-Species (XSP2) HepG2 Assay for GAL4 Transcription Factor (Internal Marker) (AID 2283814);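 also: GAL4 reporter mRNA background control in MRTU transfected cells not a receptor target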
Outline: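 HepG2 cells transiently transfected with GAL4-UAS reporter units, stimulated with 3 nM 6-alpha-fluorotestosterone plus 1.5 nM norgestrel, dosed 24 h. Reporter mRNA by RT-PCR/capillary electrophoresis; gain-of-signal fit versus DMSO, background control.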

[15] = system: zebrafish Estrogen Receptor (ER2a), gene 317734; experiment: ATG_zfER2a_XSP2: Attagene TRANS-FACTORIAL Multi-Species (XSP2) HepG2 Assay for zebrafish Estrogen Receptor (ER2a) (AID 2283818);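 also: hits raise reporter mRNA so AC50 reflects activation of zebrafish ER2a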
Outline: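 HepG2 cells transiently transfected with GAL4-UAS reporter units and chimeric zebrafish ER2a-Gal4, exposed 24 h; medium contains 3 nM 6-alpha-fluorotestosterone and 1.5 nM norgestrel. Reporter mRNA quantified by RT-PCR, HpaI digestion, capillary electrophoresis; gain versus DMSO.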

[16] = system: frog Estrogen Receptor (ER2), gene 100174814; experiment: ATG_frER2_XSP2: Attagene TRANS-FACTORIAL Multi-Species (XSP2) HepG2 Assay for frog Estrogen Receptor (ER2) (AID 2283828)
Outline: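 HepG2 cells transiently transfected with multiplexed GAL4-UAS reporter units expressing chimeric frog ER2–Gal4 protein; reporter mRNA measured 24 h after chemical dosing by RT-PCR, fluorescent labeling and capillary electrophoresis. Gain-of-signal fitted relative to DMSO baseline.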

[17] = system: turtle Androgen Receptor (AR), gene 101947425; experiment: ATG_trAR_XSP2: Attagene TRANS-FACTORIAL Multi-Species (XSP2) HepG2 Assay for turtle Androgen Receptor (AR) (AID 2283815)
Outline: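 HepG2 cells transiently transfected with GAL4-UAS reporter units for chimeric NR-Gal4 receptors; 24 h dosing in presence of 3 nM 6-alpha-fluorotestosterone and 1.5 nM norgestrel. Reporter mRNA by RT-PCR and capillary electrophoresis, gain of signal versus DMSO.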

[18] = system: chicken Androgen Receptor (AR), gene 422165; experiment: ATG_chAR_XSP2: Attagene TRANS-FACTORIAL Multi-Species (XSP2) HepG2 Assay for chicken Androgen Receptor (AR) (AID 2283819);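 also: hits raise reporter mRNA above DMSO so potency is for activation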
Outline: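 HepG2 cells transiently transfected with chicken AR–GAL4 chimeric reporter constructs, stimulated with 3 nM 6-alpha-fluorotestosterone plus 1.5 nM norgestrel, dosed 24 h. Reporter mRNA quantified by RT-PCR and capillary electrophoresis; gain of signal fitted versus DMSO.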

[19] = system: frog Androgen Receptor (AR), gene 399456; experiment: ATG_frAR_XSP2: Attagene TRANS-FACTORIAL Multi-Species (XSP2) HepG2 Assay for frog Androgen Receptor (AR) (AID 2283824);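 also: actives raise reporter signal above DMSO so AC50 reflects agonist-like induction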
Outline: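 HepG2 cells transiently transfected with GAL4-UAS reporter units and frog (Xenopus laevis) AR-Gal4 chimera; reporter mRNA measured 24 h after dosing by RT-PCR and capillary electrophoresis. Gain of signal fitted relative to DMSO baseline.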

Measured: AC50

Sequence of Estrogen receptor beta (Homo sapiens) (Q92731 whole entry, looked up, the tested form may be a part): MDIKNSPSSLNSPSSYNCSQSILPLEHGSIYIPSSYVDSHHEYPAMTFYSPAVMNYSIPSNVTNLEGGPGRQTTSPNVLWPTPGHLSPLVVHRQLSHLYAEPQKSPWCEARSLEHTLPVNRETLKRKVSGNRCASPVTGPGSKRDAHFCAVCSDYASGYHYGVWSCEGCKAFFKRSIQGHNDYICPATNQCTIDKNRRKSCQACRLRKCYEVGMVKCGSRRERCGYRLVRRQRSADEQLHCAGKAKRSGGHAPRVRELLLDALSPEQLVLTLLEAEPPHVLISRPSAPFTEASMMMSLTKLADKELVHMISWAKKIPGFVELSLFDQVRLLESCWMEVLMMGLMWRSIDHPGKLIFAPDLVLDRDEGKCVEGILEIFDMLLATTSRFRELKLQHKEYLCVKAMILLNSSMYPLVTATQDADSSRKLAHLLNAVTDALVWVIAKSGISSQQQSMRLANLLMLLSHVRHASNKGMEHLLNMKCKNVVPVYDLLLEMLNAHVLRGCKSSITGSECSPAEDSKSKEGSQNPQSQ
Sequence of chicken Estrogen Receptor (ERa), ESR1 (gene 396099) (P06212 whole entry, looked up, the tested form may be a part): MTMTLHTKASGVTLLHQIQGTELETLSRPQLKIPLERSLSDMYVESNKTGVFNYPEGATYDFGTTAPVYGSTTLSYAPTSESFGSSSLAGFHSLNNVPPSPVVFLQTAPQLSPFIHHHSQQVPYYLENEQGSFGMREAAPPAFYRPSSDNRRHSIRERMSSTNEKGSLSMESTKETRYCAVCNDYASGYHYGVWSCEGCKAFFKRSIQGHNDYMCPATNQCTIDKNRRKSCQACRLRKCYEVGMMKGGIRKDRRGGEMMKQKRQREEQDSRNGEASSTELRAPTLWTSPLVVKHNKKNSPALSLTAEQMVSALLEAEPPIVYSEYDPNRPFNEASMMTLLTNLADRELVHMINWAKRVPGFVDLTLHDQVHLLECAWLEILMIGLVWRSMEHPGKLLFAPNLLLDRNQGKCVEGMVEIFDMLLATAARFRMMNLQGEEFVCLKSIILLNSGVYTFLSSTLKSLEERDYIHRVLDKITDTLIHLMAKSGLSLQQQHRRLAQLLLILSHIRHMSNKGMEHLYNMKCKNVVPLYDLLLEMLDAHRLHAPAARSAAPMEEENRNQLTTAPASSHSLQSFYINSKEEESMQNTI
Sequence of Peroxisome proliferator-activated receptor gamma (Homo sapiens) (P37231 whole entry, looked up, the tested form may be a part): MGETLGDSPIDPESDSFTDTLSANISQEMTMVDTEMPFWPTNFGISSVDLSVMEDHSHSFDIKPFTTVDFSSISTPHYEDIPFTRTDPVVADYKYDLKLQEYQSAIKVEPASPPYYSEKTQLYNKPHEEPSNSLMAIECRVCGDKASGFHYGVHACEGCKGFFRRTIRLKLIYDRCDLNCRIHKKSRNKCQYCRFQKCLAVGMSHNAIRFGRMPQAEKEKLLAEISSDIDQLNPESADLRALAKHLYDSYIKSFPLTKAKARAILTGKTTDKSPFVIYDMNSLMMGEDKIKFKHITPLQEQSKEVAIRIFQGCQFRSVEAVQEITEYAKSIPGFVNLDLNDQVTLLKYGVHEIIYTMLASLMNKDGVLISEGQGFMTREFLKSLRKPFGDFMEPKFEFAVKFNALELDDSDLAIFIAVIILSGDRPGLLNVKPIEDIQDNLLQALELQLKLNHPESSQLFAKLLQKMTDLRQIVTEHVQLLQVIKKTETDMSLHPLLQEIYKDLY
Sequence of zebrafish Estrogen Receptor (ER1), esr1 (gene 259252) (P57717 whole entry, looked up, the tested form may be a part): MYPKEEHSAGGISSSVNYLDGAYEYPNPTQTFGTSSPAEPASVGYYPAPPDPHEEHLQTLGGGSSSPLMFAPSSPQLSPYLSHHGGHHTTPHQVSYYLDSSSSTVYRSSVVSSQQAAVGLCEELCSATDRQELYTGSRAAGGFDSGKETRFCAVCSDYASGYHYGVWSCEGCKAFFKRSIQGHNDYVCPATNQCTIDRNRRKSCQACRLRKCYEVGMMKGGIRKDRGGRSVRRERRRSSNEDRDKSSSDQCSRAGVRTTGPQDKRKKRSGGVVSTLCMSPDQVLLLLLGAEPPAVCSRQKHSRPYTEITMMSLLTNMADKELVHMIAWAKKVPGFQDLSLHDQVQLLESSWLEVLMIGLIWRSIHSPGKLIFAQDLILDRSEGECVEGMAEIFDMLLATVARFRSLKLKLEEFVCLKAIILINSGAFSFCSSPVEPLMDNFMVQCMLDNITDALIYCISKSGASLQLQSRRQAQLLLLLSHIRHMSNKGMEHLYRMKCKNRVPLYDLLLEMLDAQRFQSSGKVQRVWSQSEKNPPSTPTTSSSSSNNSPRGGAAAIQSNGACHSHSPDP
Sequence of zebrafish Thyroid Hormone Receptor beta (TRb), thrb (gene 30607) (Q9PVE4 whole entry, looked up, the tested form may be a part): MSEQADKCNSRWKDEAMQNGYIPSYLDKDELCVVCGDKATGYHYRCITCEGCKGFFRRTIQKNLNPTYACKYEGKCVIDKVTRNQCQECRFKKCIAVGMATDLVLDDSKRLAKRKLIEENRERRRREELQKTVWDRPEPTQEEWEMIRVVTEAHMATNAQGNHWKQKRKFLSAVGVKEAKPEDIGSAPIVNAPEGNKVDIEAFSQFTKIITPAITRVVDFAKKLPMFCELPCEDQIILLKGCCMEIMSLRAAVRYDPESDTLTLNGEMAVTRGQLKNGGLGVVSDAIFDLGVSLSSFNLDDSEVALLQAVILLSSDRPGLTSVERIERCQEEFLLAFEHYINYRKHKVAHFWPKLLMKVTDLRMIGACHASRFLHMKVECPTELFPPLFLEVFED
Sequence of zebrafish Thyroid Hormone Receptor alpha (TRa), thraa (gene 30670) (Q98867 whole entry, looked up, the tested form may be a part): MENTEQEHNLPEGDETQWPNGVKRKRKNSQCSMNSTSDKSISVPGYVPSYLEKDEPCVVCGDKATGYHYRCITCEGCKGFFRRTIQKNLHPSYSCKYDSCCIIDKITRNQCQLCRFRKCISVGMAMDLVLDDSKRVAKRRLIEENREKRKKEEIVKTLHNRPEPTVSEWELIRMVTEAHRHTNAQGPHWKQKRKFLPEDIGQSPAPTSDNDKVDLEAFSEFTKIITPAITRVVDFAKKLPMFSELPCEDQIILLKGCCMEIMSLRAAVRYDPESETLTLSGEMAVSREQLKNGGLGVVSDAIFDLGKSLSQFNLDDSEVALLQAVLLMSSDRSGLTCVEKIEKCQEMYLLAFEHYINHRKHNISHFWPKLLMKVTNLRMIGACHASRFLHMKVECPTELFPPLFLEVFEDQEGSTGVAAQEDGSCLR
Sequence of GAL4 Transcription Factor (Internal Marker), GAL4 (gene 855828) (P04386 whole entry, looked up, the tested form may be a part): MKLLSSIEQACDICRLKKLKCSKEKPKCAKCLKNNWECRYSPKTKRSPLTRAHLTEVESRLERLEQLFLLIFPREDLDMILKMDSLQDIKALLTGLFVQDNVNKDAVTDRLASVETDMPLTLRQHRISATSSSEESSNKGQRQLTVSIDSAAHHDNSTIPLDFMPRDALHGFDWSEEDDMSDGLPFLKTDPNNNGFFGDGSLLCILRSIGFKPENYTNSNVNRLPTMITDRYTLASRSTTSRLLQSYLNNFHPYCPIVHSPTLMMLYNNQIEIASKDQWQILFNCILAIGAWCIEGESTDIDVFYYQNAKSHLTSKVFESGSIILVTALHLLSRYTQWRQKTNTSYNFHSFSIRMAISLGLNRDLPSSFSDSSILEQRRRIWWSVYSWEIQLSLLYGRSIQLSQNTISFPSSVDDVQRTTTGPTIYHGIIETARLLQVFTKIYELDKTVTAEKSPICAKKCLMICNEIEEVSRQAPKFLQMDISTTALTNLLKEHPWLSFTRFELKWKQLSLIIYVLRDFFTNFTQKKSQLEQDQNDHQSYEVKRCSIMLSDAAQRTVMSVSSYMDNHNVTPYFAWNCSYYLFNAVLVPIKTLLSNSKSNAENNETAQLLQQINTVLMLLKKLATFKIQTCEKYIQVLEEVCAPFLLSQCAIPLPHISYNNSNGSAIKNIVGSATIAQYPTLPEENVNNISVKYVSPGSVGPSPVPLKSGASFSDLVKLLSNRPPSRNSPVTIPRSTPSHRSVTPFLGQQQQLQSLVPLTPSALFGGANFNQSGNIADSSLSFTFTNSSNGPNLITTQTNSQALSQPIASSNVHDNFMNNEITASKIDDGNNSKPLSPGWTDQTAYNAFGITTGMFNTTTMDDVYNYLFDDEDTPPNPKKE

Oc1c(I)cc(I)cc1I
active: [3] 2.58 µM | [5] 57.4 µM | [6] 12 µM and 10.4 µM | [7] 100 µM | [8] 26.1 µM and 23.3 µM | [11] 26.3 µM | [12] 69.1 µM
inactive: [1] | [2] | [4] | [5] | [7] | [9] | [10] | [11]

COP(=O)(OC)O/C(=C\Cl)c1cc(Cl)c(Cl)cc1Cl
inactive: [14] | [15] | [4] | [16] | [7] | [9] | [10] | [11]
active: [13] 3.18 µM | [3] 4.9 µM | [5] 45.5 µM | [6] 15 µM | [8] 47.3 µM

O=C1C2(Cl)C3(Cl)C4(Cl)C(Cl)(Cl)C5(Cl)C3(Cl)C1(Cl)C5(Cl)C24Cl (configuration not stated)
active: [13] 0.514 µM | [3] 1.33 µM | [5] 4.05 µM
inactive: [2] | [4] | [16] | [6] | [7] | [8] | [9] | [10] | [11]

O=S(=O)(c1ccc(Cl)cc1)c1ccc(Cl)cc1
active: [13] 14.4 µM and 15.9 µM | [1] 8.12 µM | [2] 26.6 µM and 37.7 µM | [3] 35.3 µM and 19.3 µM | [4] 26.4 µM | [5] 100 µM and 27.1 µM | [16] 28 µM | [6] 11.4 µM and 6.91 µM
inactive: [1] | [15] | [4] | [16] | [7] | [8] | [9] | [10] | [11] | [12]

CC(C)(C)CC(C)(C)c1ccc(O)cc1
active: [13] 5.79 µM | [3] 4.49 µM | [4] 3.4 µM | [5] 5.17 µM | [16] 4.83 µM
inactive: [1] | [15] | [9] | [10] | [11]

CC(C)(C)c1cc(O)ccc1O
active: [13] 15.3 µM | [3] 24.6 µM | [15] 43.8 µM | [4] 15.6 µM | [5] 55.2 µM | [16] 46.8 µM | [7] 54.9 µM
not listed: [1] | [6] | [12] | [14]
inactive: all other assays above

CC12CC1(C)C(=O)N(c1cc(Cl)cc(Cl)c1)C2=O (configuration not stated)
active: [13] 100 µM | [3] 58.5 µM | [5] 29.8 µM | [16] 100 µM
inactive: [13] | [1] | [14] | [2] | [3] | [15] | [4] | [5] | [16] | [6] | [7] | [8] | [9] | [10] | [11]

Oc1ccc(-c2ccccc2)cc1
inactive: [7] | [8] | [9] | [10] | [11] | [12]
active: [13] 1.44 µM and 925 nM | [1] 1.16 µM and 1.68 µM | [2] 4.42 µM and 8.23 µM | [3] 712 nM and 200 nM | [15] 2.6 µM and 1.43 µM | [4] 2.17 µM and 811 nM | [5] 5.61 µM and 3.05 µM | [16] 1.75 µM and 690 nM | [6] 63.1 µM and 100 µM
